# Data as given in ChEMBL document CHEMBL1201862, “PubChem BioAssay data set” (2004).
# Screen size: about 400,000 compounds; about 2,100 (0.53%) were called active. About 14% were inconclusive and are not listed. This is one part of a sample in which actives are shown more often than they occur. The rule behind the calls is not given here.
# Biological target: Ataxin-2 (Homo sapiens) (UniProt Q99700)
# Test: qHTS for Inhibitors of ATXN expression.
# Assay type: functional
# Chain of Ataxin-2 (Homo sapiens) (Q99700 whole entry): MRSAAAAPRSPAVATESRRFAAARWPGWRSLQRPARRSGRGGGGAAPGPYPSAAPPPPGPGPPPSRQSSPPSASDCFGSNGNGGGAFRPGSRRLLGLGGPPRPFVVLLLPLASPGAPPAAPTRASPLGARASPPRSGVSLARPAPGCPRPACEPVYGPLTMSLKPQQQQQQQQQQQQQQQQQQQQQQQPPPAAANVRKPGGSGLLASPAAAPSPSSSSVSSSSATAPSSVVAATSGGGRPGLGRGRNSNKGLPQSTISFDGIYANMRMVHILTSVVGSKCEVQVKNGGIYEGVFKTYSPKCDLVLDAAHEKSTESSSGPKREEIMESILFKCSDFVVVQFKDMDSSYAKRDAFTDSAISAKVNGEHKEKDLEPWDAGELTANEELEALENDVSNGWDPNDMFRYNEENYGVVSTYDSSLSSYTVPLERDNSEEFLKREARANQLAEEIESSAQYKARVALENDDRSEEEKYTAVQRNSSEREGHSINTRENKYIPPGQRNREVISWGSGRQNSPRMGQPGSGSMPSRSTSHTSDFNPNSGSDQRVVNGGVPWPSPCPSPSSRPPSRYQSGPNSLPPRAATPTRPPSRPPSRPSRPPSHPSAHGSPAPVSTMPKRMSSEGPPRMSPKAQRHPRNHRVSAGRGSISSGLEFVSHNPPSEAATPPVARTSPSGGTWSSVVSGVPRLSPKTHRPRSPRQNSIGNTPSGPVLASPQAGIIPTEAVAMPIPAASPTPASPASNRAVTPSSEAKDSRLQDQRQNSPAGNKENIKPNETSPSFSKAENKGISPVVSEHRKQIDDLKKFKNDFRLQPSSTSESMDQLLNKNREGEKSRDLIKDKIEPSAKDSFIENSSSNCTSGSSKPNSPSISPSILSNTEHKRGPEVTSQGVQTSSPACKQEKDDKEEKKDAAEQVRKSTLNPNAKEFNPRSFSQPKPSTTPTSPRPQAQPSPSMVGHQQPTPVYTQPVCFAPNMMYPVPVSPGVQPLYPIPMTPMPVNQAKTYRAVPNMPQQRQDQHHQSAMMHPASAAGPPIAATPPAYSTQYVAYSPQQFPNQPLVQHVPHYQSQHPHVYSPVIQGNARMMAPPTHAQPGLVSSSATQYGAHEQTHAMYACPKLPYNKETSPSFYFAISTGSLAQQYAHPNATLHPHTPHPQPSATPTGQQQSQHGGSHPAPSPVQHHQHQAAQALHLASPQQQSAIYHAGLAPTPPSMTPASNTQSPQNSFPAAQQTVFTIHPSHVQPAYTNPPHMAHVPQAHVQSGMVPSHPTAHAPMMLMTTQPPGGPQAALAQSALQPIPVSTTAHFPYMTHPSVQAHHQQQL
row,SMILES,Potency
1,Cn1cc(/C=C/c2cc[n+](C)cc2)c2cc(F)ccc21,inactive
2,CSc1c(CC(=O)NCCCO)n(Cc2ccccc2)c2ccccc12,inactive
3,CCO/C(O)=C1/C(CC)=Nc2ccccc2N=C1NS(=O)(=O)c1cccc(C(C)=O)c1,inactive
4,CC(=O)Oc1ccc2cc(-c3cccnc3)c(=O)oc2c1,inactive
5,O=C1CN(C(=O)NCC(=O)N2CCCC2)c2ccccc2N1,inactive
6,Cc1cccc(NC(=O)CSc2nc3ccccc3c3nc(CCn4cncc4C)nn23)c1,31.6 µM (active)
7,Cc1ccc(Cc2c(-c3ccccc3)nc3cc(C)ccn23)cc1,22.4 µM (active)
8,CCOc1ccc(CCN2C(=O)C(=O)N([C@@H](CC(C)C)CN3CCC[C@@H]3CN3C(=O)C(=O)NC[C@@H]3CC(C)C)C[C@@H]2Cc2ccccc2)cc1,12.6 µM (active)
9,C/C(=N\NC(=S)NCCc1ccccc1)c1ccc(Cl)cc1Cl,inactive
10,CCOC(=O)c1cc2c(=O)n3ccccc3nc2n(CCOC)/c1=N\C(=O)C(C)(C)C,inactive
11,COc1cccc(C(=O)NCCn2ccc3ccccc32)c1,inactive
12,NC(Cc1ccc(C(F)(F)F)cc1)c1csc(NC(=O)Nc2ccccc2Oc2ccccc2)n1 (centres undefined),39.8 µM (active)
13,Cc1cccc(C(=O)N[C@H](C(=O)Nc2ccc(S(=O)(=O)NC3=NCCCCC3)cc2)C(C)C)c1,inactive
14,O=C(NCCO)/C(=C\c1ccco1)NC(=O)c1cccs1,inactive
15,CCn1c(=N)c(C(=O)NCC2CCCO2)cc2c(=O)n3cc(C)ccc3nc21 (centres undefined),inactive
16,Cc1cccn2c(=O)c3cc(C(=O)NC(C)c4ccccc4)c(=N)n(CCCO)c3nc12 (centres undefined),inactive
17,Cc1sc(NC(=O)c2ccccc2)c(C(c2ccc(Cl)cc2)N2CCN(CCO)CC2)c1C (centres undefined),28.2 µM (active)
18,CCO/C(O)=C1\C(C)=Nc2sc(C(=O)c3ccc(C)cc3)c(N)c2C1c1ccc(C(=O)OC)cc1 (centres undefined),inactive
19,C=CCn1c(SCC(=O)NC2CCCCC2)nc2ccccc2c1=O,inactive
20,CCOC(=O)c1cc2c(=O)n3ccccc3nc2n(Cc2ccco2)/c1=N/C(=O)c1cccnc1,inactive
21,CCCCCn1/c(=N/C(C)=O)c(C#N)cc2c(=O)n3ccccc3nc21,inactive
22,CC(C)OCCCN(C)C1CCN(S(=O)(=O)c2ccc(-c3cc(C(F)(F)F)no3)s2)CC1,inactive
23,COc1ccccc1C1CN(c2ccccc2)N=C1c1cccs1 (centres undefined),inactive
24,Cc1ccc(NC(=O)C2CC(=O)N(C(C)C)C2)cc1C (centres undefined),inactive
25,COc1ccc(Cl)cc1NC(=O)C(OC)c1ccccc1 (centres undefined),inactive
26,O=C(CN1C(=O)c2cccc3cccc1c23)NC1CCCCC1,inactive

row,SMILES,Potency
1,COc1ccc(-c2c(NC(=O)c3ccco3)n(-c3ccc(C)cc3)nc(C)c2=O)cc1,inactive
2,O=C(N/N=C\c1cc(Br)ccc1O)c1ccc(S(=O)(=O)N2CCCCC2)cc1,inactive
3,O=C(CCCCCn1c(=S)[nH]c2ccc(N3CCOCC3)cc2c1=O)NCc1ccccc1Cl,inactive
4,COc1cccc(CNC(=O)c2cc(S(=O)(=O)N3CCCC3)cn2C)c1,inactive
5,CC(C)C1C(=O)N(Cc2cn(CCC3OCCCO3)nn2)CCS(=O)(=O)N1Cc1ccc(-c2ccc(Cl)c(Cl)c2)cc1 (centres undefined),31.6 µM (active)
6,OC1=C2C(=Nc3ccccc3SC2c2ccc(C(F)(F)F)cc2)c2ccccc21 (centres undefined),31.6 µM (active)
7,Cc1ccc(N=C(S)NCCc2c[nH]c3ccccc23)c(C)c1,inactive
8,O=C(OCC1OC(n2cc(Br)c(=O)[nH]c2=O)C(Br)C1O)c1ccccc1 (centres undefined),inactive
9,C=CCNC(=O)c1ccccc1NC(=O)Cc1ccccc1[N+](=O)[O-],inactive
10,C/C(=C\c1ccccc1)C(=O)c1c(C)cc(C)nc1O,inactive
11,CCc1nc2sc(C(C)=O)c(N)c2c2c1CCCC2,inactive
12,Cc1cccc(N2C(=O)c3cccc4c(N)ccc(c34)C2=O)c1,inactive
13,CCCCc1cc(=O)oc2cc(OCC(=O)Nc3cccnc3)c(Cl)cc12,inactive
14,COc1ccc(OC)c(/C=N\NC(=O)c2cc3c(ccc4ccccc43)o2)c1,inactive
15,CCOc1ccc(-c2ccc(/C=C3/C(=N)N4C=CSC4=NC3=O)o2)c([N+](=O)[O-])c1,31.6 µM (active)
16,COc1ccc(Nc2nc(N)c([N+](=O)[O-])c(NC3CCCCC3)n2)cc1,31.6 µM (active)
17,O=C(c1ccccc1)N1N=C(c2ccccc2)CC1(O)C(F)(F)F (centres undefined),inactive
18,c1ccc(N2CC3COc4ccccc4C3=N2)cc1 (centres undefined),inactive
19,COCCCn1c(=N)c(C(=O)NC2CCCC2)cc2c(=O)n3cc(C)ccc3nc21,inactive
20,Cc1ccc(OCCSc2nc3ccccc3n2CC(=O)N2CCCCC2)c(C)c1,35.5 µM (active)
21,O=C(CCn1cnc2onc(-c3ccc(F)cc3)c2c1=O)Nc1cccc(C(F)(F)F)c1,20 µM (active)
22,CCN(CC)CCCN(Cc1cc2cc3c(cc2nc1O)OCO3)C(S)=Nc1ccc(OC)cc1,inactive
23,Cc1c(Cc2ccccc2)c(=O)oc2c(CN(C)C)c(O)c(Cl)cc12,inactive
24,NNc1ncnc2sc3c(c12)CCC3,inactive
25,COc1ccc(NC(=O)CON=CC(=O)Nc2ccc(C)cc2)c(OC)c1,inactive
26,CCOc1ccc2c(c1)/C(=C(\C(Cl)=C(Cl)Cl)[N+](=O)[O-])N2,inactive

row,SMILES,Potency
1,CC(C)(C)OC(=O)N[C@@H](Cc1ccccc1)c1nnc(S(=O)(=O)Cc2cccc(F)c2)o1,31.6 µM (active)
2,O=C(OCC(=O)N1CCCC1)c1c[nH]c2ccccc12,inactive
3,CN(C)CC1CCC/C(=C\c2ccc(OC(=O)/C=C/c3ccccc3)cc2)C1=O (centres undefined),35.5 µM (active)
4,CCOC(=O)c1sc(-c2ccc(Cl)cc2Cl)nc1O,inactive
5,FC(F)(F)c1ccccc1C1=CC(c2ccccc2)n2ncnc2N1 (centres undefined),inactive
6,COc1cc(/C=C/C(=O)OCC(=O)NC2CCS(=O)(=O)C2)ccc1OC(F)F (centres undefined),inactive
7,Nc1cccc2c1C(=O)N(C(=O)c1ccco1)C2=O,inactive
8,CN(C)CCCN(C(=O)CCOc1ccccc1)c1nc2c(F)cccc2s1,22.4 µM (active)
9,COc1ccc(NC(=O)N(C)C[C@H]2Oc3c(NC(=O)c4nc5ccccc5s4)cccc3C(=O)N([C@@H](C)CO)C[C@H]2C)cc1,39.8 µM (active)
10,COc1ccc(OCCCC(=O)ON=C(N)c2ccccc2C)cc1,inactive
11,Oc1cc(-c2nc3ccccc3s2)cc2c1OCCN(Cc1cccn1-c1ccccn1)C2,31.6 µM (active)
12,C#CCOc1ccc(C2C3=C(CC(C)(C)CC3=O)N(CC(=O)O)C3=C2C(=O)CC(C)(C)C3)cc1,inactive
13,N#C/C(=C\c1ccc(N2CCCCC2)o1)C(=O)Nc1cccc(Br)c1,inactive
14,Cc1c(CN2CCCC(C(=O)Nc3cccc(-n4cccn4)c3)C2)cnn1C (centres undefined),inactive
15,COc1ccc(OC)c(NC(=O)Nc2nc(C(N)CCc3ccccc3)cs2)c1 (centres undefined),39.8 µM (active)
16,CC(C)=CCc1c2c(c3occ(-c4ccc(O)cc4)c(=O)c3c1O)C=CC(C)(C)O2,25.1 µM (active)
17,COc1ccc(-c2cc3ccc(O)c(CN4CCOCC4)c3oc2=O)cc1OC,inactive
18,COc1ccc(Cc2nnc(NC(=O)C3CC(=O)N(c4ccc(OC)cc4)C3)s2)cc1 (centres undefined),inactive
19,CCN(CC)CCNC(=O)c1cc2c(-c3ccc(Cl)cc3)nn(C)c2s1,22.4 µM (active)
20,CNC(=O)/C(C#N)=C/c1ccc(-c2ccc(Cl)cc2)o1,inactive
21,Cc1ccc2nc3c(cc(C(=O)NC4CCS(=O)(=O)C4)n3Cc3ccccc3)c(=O)n2c1 (centres undefined),inactive
22,CCN(C(=O)COC(=O)CCS(=O)(=O)c1ccccc1)c1c(N)n(Cc2ccccc2)c(=O)[nH]c1=O,inactive
23,Fc1ccc(CN2CCN(c3ncccn3)CC2)c(F)c1,inactive
24,CC(C)=CC(=O)N1CCC(N2CCC(C(=O)N3CCOCC3)CC2)CC1,inactive
25,COc1ccc(C[C@H]2CN3C(=NC[C@@H]3C(C)C)N2CCNC(=O)c2ccc(C)c(Br)c2)cc1,20 µM (active)
26,Cc1cccc(C)c1OCC(O)CNC(C)c1ccccc1 (centres undefined),inactive

row,SMILES,Potency
1,CN1CCc2c(sc3c2C(=O)NC(c2ccc(-c4cccc(Cl)c4)o2)N3)C1 (centres undefined),inactive
2,O=S(=O)(Nc1ccc(Cl)cc1)c1ccc(N2CCOCC2)c(NC(=S)NC2CC2)c1,inactive
3,O=C(Nc1nnc(-c2ccccc2)o1)c1ccc(Cl)cc1,39.8 µM (active)
4,O=C1OC(c2ccccc2)(c2cc(Br)ccc2O)c2ccccc21 (centres undefined),35.5 µM (active)
5,C=CCC[C@@H](Cc1ccc(F)cc1)C(=O)OC[C@H](Cc1c[nH]c2ccccc12)NC(=O)[C@@H](CC=C)CC(=O)NCCO,39.8 µM (active)
6,O=C(CCCCn1c(=O)[nH]c2ccsc2c1=O)NCc1ccc2c(c1)OCO2,inactive
7,CCCCNC(=O)C[C@@H]1C[C@@]2(C(=O)OC)CCCCC=C2N(CCC2=CCCCC2)C1=O,39.8 µM (active)
8,CCn1cc(C(=O)N(C)Cc2ccc(OC(F)F)cc2)c(=O)c2ccc(C)nc21,inactive
9,CCOC(=O)c1cc2c(=O)n3ccccc3nc2n(CCCOC)/c1=N\C(=O)C(C)(C)C,inactive
10,Cc1ccccc1CN(C)C1CCN(C)CC1,inactive
11,CCOc1ccc(C2CC(c3c(O)oc4ccccc4c3=O)=NN2c2ccccc2)cc1OC (centres undefined),inactive
12,O=C(Cc1c(F)cccc1Cl)N(Cc1ccccc1)c1ccccn1,inactive
13,CCN(CC)c1ccc(/C=c2\sc3nc4ccccc4n3c2=O)c(O)c1,inactive
14,CCSc1nnc(NC(=O)c2ccccn2)s1,25.1 µM (active)
15,COc1ccc2nc(NCCN=C(S)NCCCN3CCOCC3)c(C#N)cc2c1,inactive
16,O=C(Cc1csc(Nc2nc(S)nc3ccccc23)n1)NCCCN1CCN(c2ccccc2F)CC1,inactive
17,CCOC(=O)c1nc(S(C)(=O)=O)ncc1Cl,39.8 µM (active)
18,CCOc1ccc2nc(C)cc(Nc3cccc([N+](=O)[O-])c3)c2c1,39.8 µM (active)
19,Cc1c(O)ccc2c(CN3CCN(CCO)CC3)cc(=O)oc12,inactive
20,COC(=O)c1ccc(/C=N/Nc2nc(C)c(C)s2)cc1,inactive
21,CC(C)C[C@H]1CN=C(Nc2ccccc2)N1CCCC1CCCCC1,22.4 µM (active)
22,Nc1c(C(=O)Nc2ccccc2F)sc2nc(Cc3ccccc3)cc(C(F)(F)F)c12,inactive
23,CCN1CCN(Cc2c(O)ccc3c2O/C(=C\c2ccc(C)cc2)C3=O)CC1,inactive
24,COc1ccccc1C(=O)N(Cc1cc2cc3c(cc2nc1N(C)C)OCO3)CC1CCCO1 (centres undefined),inactive
25,CCO/C=C1/C(=O)N(c2ccc(OC)cc2)C(=O)c2ccccc21,inactive
26,c1ccc(N2N=C(c3cccs3)CC2c2ccco2)cc1 (centres undefined),inactive
